High-throughput results from PubChem BioAssay.
The list is not random: actives were taken first. Their share in the collection is about 3.2%.
USP1 inh = inhibitors of human USP1/UAF1 deubiquitinase. recombinant USP1/UAF1, Ub-Rhodamine cleavage fluorescence. Potency, µM (doses to about 57.1 µM), without a hit: at the top dose activity change, negative = inhibition, hits mostly inhibitors. 390,000 tested, 0.23% active. AID 743255; also: potency is read from the fitted curve at half-maximal effect; nearly all actives have a fitted effect of over 60% in size
Target sequence (O94782 whole entry, looked up): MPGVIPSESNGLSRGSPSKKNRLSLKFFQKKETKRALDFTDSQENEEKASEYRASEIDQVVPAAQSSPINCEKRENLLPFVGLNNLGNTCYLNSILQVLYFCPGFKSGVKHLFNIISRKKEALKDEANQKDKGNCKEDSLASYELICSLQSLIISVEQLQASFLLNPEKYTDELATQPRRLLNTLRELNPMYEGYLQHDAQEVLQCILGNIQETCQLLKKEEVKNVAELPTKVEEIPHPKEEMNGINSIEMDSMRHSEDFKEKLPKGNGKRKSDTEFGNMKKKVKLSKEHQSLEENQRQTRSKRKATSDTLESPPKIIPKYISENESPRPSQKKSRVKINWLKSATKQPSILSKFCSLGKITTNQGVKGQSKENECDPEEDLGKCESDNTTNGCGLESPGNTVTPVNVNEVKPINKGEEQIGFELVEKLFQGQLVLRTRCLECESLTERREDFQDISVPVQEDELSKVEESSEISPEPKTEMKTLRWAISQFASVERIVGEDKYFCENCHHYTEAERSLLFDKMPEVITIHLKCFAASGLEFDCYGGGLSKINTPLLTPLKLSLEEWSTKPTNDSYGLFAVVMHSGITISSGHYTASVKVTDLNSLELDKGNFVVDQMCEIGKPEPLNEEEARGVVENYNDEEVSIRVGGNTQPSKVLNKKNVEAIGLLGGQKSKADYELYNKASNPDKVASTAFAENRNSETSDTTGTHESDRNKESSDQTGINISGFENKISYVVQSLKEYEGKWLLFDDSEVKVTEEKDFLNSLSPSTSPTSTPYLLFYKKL
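1 nM enzyme complex + cpd, 15 min RT; start with Ub-Rho 150nM final; kinetic fluorescence ex 480/em 540, 6 reads q60 s. Buffer 50mM HEPES pH 7.8, 0.5mM EDTA, 0.1 mg/ml BSA, 1mM TCEP, 0.01% Tween-20.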
VDR inh = inhibitors of human vitamin D receptor | 400,000 tested, 0.93% active | P11473 | VDR-SRC2-3 peptide fluorescence polarization, 2 h | Potency, µM, for inactives: max response, negative = inhibition, actives largely listed as inhibitors; also: potency is read from the fitted curve at half-maximal effect
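FP read-out; VDR + SRC2-3 coactivator peptide; 23 nl compound by pintool; 2 h RT incubation; reagents held at 4 deg C, protected from light.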
PLK1 PBD inh = inhibitors of human PLK1 polo-box domain binding; Potency, µM, inactives show max response, negative = inhibition, most hits filed as inhibitors; 360,000 tested, 2.8% active; Plk1 PBD binding of FITC phosphopeptide, fluorescence polarization; AID 720504; also: potency is read from the fitted curve at half-maximal effect; series mostly up to about 57 µM; nearly all actives have a fitted effect of over 65% in size
Coupling enz = inhibits coupling enzyme system, counter-screen for aldolase hits. activity change, negative = inhibition, % at 58.2 µM, hits read low. 290,000 tested, 0.67% active. coupling enzyme system counterscreen, AmpLite Red fluorescence. AID 2472; in the data active = activity change below about -30%
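Coupling enzymes only (glyceraldehyde-3-phosphate) + compound, at 57.5 uM final, 10 min RT; add substrate/coupling/AmpLite Red mix, 20 min RT; fluorescence ex 525/em 598 nm. Actives flag coupling-system interference.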
GALK inhibitor = blocks human galactokinase activity; Purified GALK, Kinase-Glo residual ATP luminescence; Potency, µM (highest dose often 57.5 µM), without a hit: at the top dose activity change, negative = inhibition, actives largely listed as inhibitors; 270,000 tested, 0.007% active; AID 1868; also: potency is read from the fitted curve at half-maximal effect
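ATP-depletion format; final 35 uM ATP, 100 uM D-galactose, 5 nM enzyme; pH 8.0 HEPES/Mg2+ buffer; 60 min RT; luminescence read 10 min after detection reagent.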
USP2a block = blocks human ubiquitin-specific protease USP2a | O75604 | USP2 core, Ub-CHOP2 coupled fluorogenic reporter, 485/531 | Potency, µM (highest dose often 38.3 µM), without a hit: at the highest dose activity change, negative = inhibition, usual class: inhibitors | 330,000 tested, 0.01% active | AID 463254;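 also: potency is read from the fitted curve at half-maximal effect; plate controls were DMSO wells for no effect and full inhibition by NEM control for full effect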
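Cell-free coupled assay: 10nM USP2 core preincubated 30min RT with compound in Tris-HCl pH 8.0/CaCl2/CHAPS buffer, then 25nM Ub-CHOP2 and 25nM reporter substrate; fluorescence (Ex 485/Em 531) read after 60min RT, normalized to NEM inhibition, concentration-response curves fitted.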
* marks the source's active call; other numbers are inactive results. Unless noted, calls follow the shape of the dose curve; as a rule, active = well fitted curve in the direction sought with a large enough effect; inconclusive = small, poorly fitted or top-dose-only effect, or another doubt; inactive = no such curve, though single readings can be large; an effect the other way counts as inactive or inconclusive. Unless noted, % is scaled to controls: 0 for no effect and ±100 for the full control effect.

O=C(NNC(=O)C1COc2ccccc2O1)c1ccccc1O (stereo unspecified) was read as USP1 inh inconclusive, VDR inh -5%, PLK1 PBD inh 1% and USP2a block -1%.
Screening COc1cccc(CNC(=O)Cn2ccc3cc(S(=O)(=O)N4CCC(C)CC4)ccc32)c1 returned USP1 inh -21%, VDR inh inconclusive, PLK1 PBD inh 9.5µM*, Coupling enz 2, GALK inhibitor 7% and USP2a block 3%.
Screening COc1cccc(/C=C2/NC(=O)N(CC(=O)Nc3ccc(C)cc3)C2=O)c1OCc1cccc(C(=O)O)c1 returned USP1 inh 25µM*, VDR inh -8%, PLK1 PBD inh inconclusive, Coupling enz 6, GALK inhibitor -3% and USP2a block 1%.
Screening COC(=O)c1ccccc1NC(=O)C1=C(C)C(=O)OC12CCCCCC2 returned USP1 inh -17% and VDR inh 5%.
For O=C(NC(=S)Nc1ccc(NC(=O)c2cccs2)cc1)c1ccco1 the results were USP1 inh -10%, VDR inh inconclusive, PLK1 PBD inh 19µM*, Coupling enz 0, GALK inhibitor -4% and USP2a block 1%.
`N#C/C(=C/c1ccc(N2CCCCC2)o1)c1cccc(F)c1` gave USP1 inh 18µM*, VDR inh 40µM*, PLK1 PBD inh -9%, Coupling enz -29, GALK inhibitor 2% and USP2a block 4%.
Screening COc1ccc2c(c1)Cc1sc(NC(C)=O)nc1-2 returned USP1 inh inconclusive, VDR inh -13%, PLK1 PBD inh -21%, Coupling enz -31*, GALK inhibitor -1% and USP2a block 1%.
`O=C(C1CCCCC1)N1CCN=C1SCc1cccc([N+](=O)[O-])c1` gave USP1 inh -1%, VDR inh -18%, PLK1 PBD inh -4%, Coupling enz 0, GALK inhibitor 1% and USP2a block 4%.
`CCc1cc(-c2n[nH]c(C)c2-c2ccccc2Cl)c(O)cc1OC` gave USP1 inh -12%, VDR inh 19%, PLK1 PBD inh -8%, Coupling enz -35*, GALK inhibitor -3% and USP2a block -12%.
For Cc1cccc(NC(=O)CSc2nnc(-c3ccco3)c(-c3ccco3)n2)c1C the results were USP1 inh -8%, VDR inh inconclusive, PLK1 PBD inh 15µM*, Coupling enz -15, GALK inhibitor 3% and USP2a block 0%.
For O=C(NCc1cccs1)c1ccc(S(=O)(=O)N2CCCCC2)cc1 the results were USP1 inh -10%, VDR inh inconclusive, PLK1 PBD inh 13µM*, Coupling enz -4, GALK inhibitor 2% and USP2a block 0%.
Screening COc1c2ccoc2nc2c(OC)c(O)ccc12 returned USP1 inh -1%, VDR inh -10%, PLK1 PBD inh 4%, Coupling enz 4, GALK inhibitor 5% and USP2a block 4%.
`CN(C(=O)c1sc2nc(N3CCOCC3)c3c(c2c1N)CCCC3)c1ccccc1` gave USP1 inh -10%, VDR inh -15%, PLK1 PBD inh -9%, Coupling enz 1, GALK inhibitor 2% and USP2a block -9%.
`CC1(C)CC(NC(=O)c2ccncc2)CC(C)(C)N1O` gave USP1 inh -10%, VDR inh 9%, PLK1 PBD inh -1%, Coupling enz 3, GALK inhibitor 8% and USP2a block 4%.
Cc1nc2ccccc2n1CC(=O)N/N=C\C=C\c1ccccc1 was read as USP1 inh -16%, VDR inh -1%, PLK1 PBD inh -7%, Coupling enz -1, GALK inhibitor -1% and USP2a block 0%.
CCN(CC(=O)Nc1c(F)cccc1F)C(=O)Cc1ccc2c(c1)CCC2 was read as USP1 inh -1%, VDR inh 6%, PLK1 PBD inh 17µM* and USP2a block 0%.
`CC1CN(C(=O)CCNC(=O)c2ccc(Br)cc2)CC(C)O1` (stereo unspecified) gave USP1 inh -12%, VDR inh -9%, PLK1 PBD inh 0% and USP2a block 2%.
C=CCc1cc(/C=C/c2nc(O)c([N+](=O)[O-])c(=O)[nH]2)cc(OC)c1O was read as USP1 inh -15%, VDR inh 79µM*, PLK1 PBD inh -21%, Coupling enz -2, GALK inhibitor 4% and USP2a block -1%.
CCc1nc2ccccc2n1CC(=O)N1CCN(Cc2ccccc2)CC1 was read as USP1 inh -6%, VDR inh 0%, PLK1 PBD inh 21µM*, Coupling enz 3, GALK inhibitor -1% and USP2a block 1%.
Screening COc1cc(/C=C/C(=O)N2C(=O)c3cccc(N)c3C2=O)cc(OC)c1OC returned USP1 inh -7%, VDR inh 41%, PLK1 PBD inh -23%, Coupling enz 0, GALK inhibitor -2% and USP2a block 2%.
Screening O=C(CSc1ccc2nnc(-c3ccccn3)n2n1)N1CCOCC1 returned USP1 inh -27%, VDR inh 2%, PLK1 PBD inh -6%, Coupling enz 3, GALK inhibitor 2% and USP2a block -2%.
Screening COc1cc(CN(C(=S)NCC(=O)N2CCCC2)C2CCCC2)cc(OC)c1OC returned USP1 inh 2%, VDR inh 24%, PLK1 PBD inh -8%, Coupling enz 2, GALK inhibitor 5% and USP2a block -3%.
CCc1cccc(NC(=O)c2oc3ccc4c(c3c2C)C(=O)CC(C)(C)O4)c1 was read as USP1 inh -17% and VDR inh 8%.
`NC(=N\N=Cc1ccccc1)/C(N)=N/N=Cc1ccccc1` gave USP1 inh 3%, VDR inh -4% and PLK1 PBD inh -3%.
COc1ccc(N2CCCn3c2nc2c3c(=O)n(Cc3ccc(C)cc3)c(=O)n2C)c(OC)c1 was read as USP1 inh -21%, VDR inh 5%, PLK1 PBD inh -7%, Coupling enz -2, GALK inhibitor -1% and USP2a block 0%.
`CCOC(=O)c1sc(=S)n(C)c1NC(=O)c1ccccc1C` gave USP1 inh 0%, VDR inh inconclusive, PLK1 PBD inh 6µM*, Coupling enz 6, GALK inhibitor 0% and USP2a block 3%.
CC(=O)N1c2ccccc2Oc2cc3ccccc3cc21 was read as USP1 inh -4%, VDR inh -9%, PLK1 PBD inh -15%, Coupling enz 2, GALK inhibitor 1% and USP2a block -1%.
